Source: PubChem
Rows were chosen to be rich in hits. Some 19% of all compounds tested hit in one or more screens of this group.
TDP1 cell CPT: growth inhibition of DT40 Tdp1-/-;hTDP1 cells with camptothecin (screen for TDP1 inhibitors). chicken DT40 Tdp1-/-;hTDP1 cells + 20 nM CPT, ATP luminescence, 48 h. actives 12% (n = 420,000). AID 686979. Potency, µM (top dose mostly 46.2 µM), hits mostly inhibitors; note: nearly all actives have a fitted effect of over 55% in size
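Chicken DT40 Tdp1-/- cells stably complemented with human TDP1 were seeded at 400 cells/well in medium containing 20 nM camptothecin, exposed to pin-transferred compounds, and grown at 37 °C for at least 48 hr. Viability was read as ATP luminescence.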
IL1B secr inh: inflammasome signaling inhibition, IL-1 beta readout; AID 743279; activity change, % at 57.5 µM; THP-1 LPS/ATP IL-1B secretion, AlphaLISA, 16 h; stronger effect = lower value; actives 4.7% (n = 360,000); in the data active = activity change below about -50%; inconclusive = mostly about -30% to -49%
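Secreted IL-1B measured by AlphaLISA bead assay after 16 h compound exposure of THP-1 cells; compounds (final up to 57.5 uM) added 1 h before LPS (250 ng/mL) and ATP (1.25 mM) stimulation; lower signal means less secretion.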
HT1080NT lethal: kills 2HG-producing HT-1080-NT fibrosarcoma cells | Potency, µM (titrated, usually from 46.1 µM), actives largely listed as cytotoxic | HT-1080-NT fibrosarcoma viability, CellTiter-Glo ATP luminescence, 48 h | actives 1.6% (n = 360,000);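 note: NT is the 2HG producing partner of a matched IDH1 knockdown line; nearly all actives have a fitted effect of over 55% in size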
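HT-1080-NT; 750 cells/well; 5% FBS RPMI; 48 h compound, 37 degrees C; CellTiter-Glo luminescence; curve fitting and curve-class assignment.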
DT40 TDP1 no CPT: qHTS for Inhibitors of human tyrosyl-DNA phosphodiesterase 1 (TDP1): qHTS in cells in absence of CPT; actives 15% (n = 420,000); AID 686978, 2013; Potency, µM (titrated, usually from 46.2 µM), usual class: inhibitors; DT40 Tdp1-/- hTDP1 cells, no CPT, ATP luminescence, 48 h; note: nearly all actives have a fitted effect of over 55% in size
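No-CPT arm: Tdp1-/-;hTDP1 DT40 cells (400/well) plus compounds, incubated ≥48 hr at 37 °C. Readout CellTiter-Glo luminescence.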
HT1080 IDH1KD tx: HT-1080 IDH1 knockdown cell toxicity (counter line) | HT-1080 IDH1 knockdown viability, ATP luminescence, 48 h | Potency, µM (highest dose often 46.1 µM), hits mostly cytotoxic | actives 2% (n = 360,000)
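After a 2 h attachment period, IDH1KD HT-1080 cells took pin-transferred compound for 48 h at 37 °C; ATP-based luminescence after 10 min room-temperature reagent incubation reported viability.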
Each line names hits and unclear results; the compound was inactive in the other large screens. Unless noted, calls come from the whole dose curve; as a rule, active = well fitted curve in the direction sought with a large enough effect; inconclusive = small, poorly fitted or top-dose-only effect, or another doubt; inactive = no such curve, though single readings can be large; an effect the other way counts as inactive or inconclusive.

CCOC(=O)C(=CNc1cc(C)nn1-c1ccc(Cl)cc1)C(=O)OCC	TDP1 cell CPT 23µM, DT40 TDP1 no CPT inconclusive
CC(C)(C)OC(=O)COc1ccc(/C=N/NC(=O)CN2CCCCC2)cc1	none
Cc1ccc(-c2onc3ccc(C=O)cc23)cc1	TDP1 cell CPT 16µM, DT40 TDP1 no CPT 18µM
COc1nccnc1NS(=O)(=O)c1ccc(NC(=O)c2cccc(C)c2)cc1	none
CCCOc1ccc(N2C(=O)CC(NCCCN3CCC(C(N)=O)CC3)C2=O)cc1 (stereo not drawn)	TDP1 cell CPT 25.9µM, DT40 TDP1 no CPT inconclusive
CC1CCCCN1C(=O)CSc1nc(C2CC2)nc2ccccc12 (stereo not drawn)	TDP1 cell CPT inconclusive, IL1B secr inh -76.5, DT40 TDP1 no CPT inconclusive, HT1080 IDH1KD tx inconclusive
COc1ccc(CC(=O)NCc2ccc3c(c2)CCN3C(=O)c2ccccc2)cc1OC	none (no result: IL1B secr inh, HT1080NT lethal, HT1080 IDH1KD tx)
COc1cccc(COC(=O)Cc2ccc(S(=O)(=O)N3CCOCC3)s2)c1OC	none
CCc1nc2ccc(C(=O)Nc3cc(-c4ccccc4)ccc3OC)cn2c1N(C)C(=O)c1cccc(OC)c1	TDP1 cell CPT inconclusive, IL1B secr inh -76, DT40 TDP1 no CPT 18µM
CC(C)(C)NS(=O)(=O)c1ccc2[nH]c3c(c2c1)CCCCC3	TDP1 cell CPT inconclusive, DT40 TDP1 no CPT inconclusive
Cc1ccccc1N1CC(c2nc3ccccc3n2Cc2ccc(Br)cc2)CC1=O (stereo not drawn)	TDP1 cell CPT inconclusive, DT40 TDP1 no CPT 16µM (no result: IL1B secr inh, HT1080NT lethal, HT1080 IDH1KD tx)
CCC1(c2ccc(F)cc2)NC(=O)N(CC(=O)Nc2cc(C)on2)C1=O (stereo not drawn)	none
CCOC(=O)c1cnc(Nc2ccc(OCC)cc2)nc1C	none
Fc1ccccc1-n1ncc2c1ncn1nc(Cc3ccccc3)nc21	none (no result: IL1B secr inh, HT1080NT lethal, HT1080 IDH1KD tx)
COc1ccc(N(CC(=O)N/N=C/c2ccc(OC)cc2OC)S(=O)(=O)c2ccccc2)cc1	none
COC(=O)[C@@]12C[C@@H](CC(=O)NCc3ccccc3)C(=O)N(Cc3cccc4ccccc34)C1=CCC(C)(C)C2	TDP1 cell CPT inconclusive, IL1B secr inh -83, HT1080NT lethal inconclusive, DT40 TDP1 no CPT 18µM, HT1080 IDH1KD tx inconclusive
Cn1c(NCc2ccccc2)nc2cc(-c3ccccc3)sc2c1=O	TDP1 cell CPT inconclusive, DT40 TDP1 no CPT inconclusive
COC(=O)C[C@@H]1C[C@@H]2c3cc(NC(=O)Cc4ccncc4)ccc3O[C@@H]2[C@@H](CO)O1	none
Cc1cccc(CSc2ncc(Cl)c(C(=O)Nc3sc4c(c3C#N)CCCC4)n2)c1	TDP1 cell CPT 23µM, DT40 TDP1 no CPT 5.8µM (no result: IL1B secr inh, HT1080NT lethal, HT1080 IDH1KD tx)
CC(=O)[C@@]1(O)[C@H](C)CC2C3CC=C4CC(OP(=O)(O)O)CC[C@]4(C)C3CC[C@@]21C (stereo partly drawn)	DT40 TDP1 no CPT inconclusive
CCC(C)(C)n1nnnc1C(c1cccc(C#N)c1)N1CCN(c2cccc(C)c2C)CC1 (stereo not drawn)	TDP1 cell CPT inconclusive, DT40 TDP1 no CPT 16.4µM
Cc1ccc(S(=O)(=O)N2CCN(c3nc(-c4ccncc4)nc4ccccc34)CC2)cc1	DT40 TDP1 no CPT 11µM (no result: IL1B secr inh)
CC(=O)C1=C(c2ccc(Cl)c(Cl)c2)N(C(C)=O)n2cnnc2S1	TDP1 cell CPT 2.6µM, DT40 TDP1 no CPT 2.9µM (no result: IL1B secr inh, HT1080NT lethal, HT1080 IDH1KD tx)
O=C(COC(=O)c1ccc(O)cc1O)NC(=O)Cc1ccccc1	TDP1 cell CPT inconclusive
COc1ccc(-c2nc(CSCC(=O)N3CCN(c4ccc(OC)cc4)CC3)c(C)o2)cc1	TDP1 cell CPT inconclusive, DT40 TDP1 no CPT 10µM (no result: IL1B secr inh, HT1080NT lethal, HT1080 IDH1KD tx)
CC(=O)c1ccc(N2C(=O)Nc3ccccc3S2(=O)=O)cc1	DT40 TDP1 no CPT inconclusive (no result: IL1B secr inh, HT1080NT lethal, HT1080 IDH1KD tx)
O=C(Nc1cc(S(=O)(=O)N2CCOCC2)ccc1N1CCCC1)c1ccccc1C(F)(F)F	none
O=C(Nc1nccs1)c1cnc2sccn2c1=O	none
Cc1cccc(NC(=O)c2cc(S(=O)(=O)N(C)c3ccc(F)cc3)ccc2Cl)n1	TDP1 cell CPT inconclusive, IL1B secr inh inconclusive, DT40 TDP1 no CPT 8.2µM
CCOc1ccc(C(=O)N[C@H](C(=O)Nc2ccccc2OC)C(C)C)cc1	DT40 TDP1 no CPT inconclusive
O=CC(=Cc1ccccc1)c1ccccc1	DT40 TDP1 no CPT inconclusive
Cc1ncc(N=Nc2ccc(F)cc2)c(-c2ccc(Cl)cc2)n1	none
Cc1cc(=O)n(-c2ccc3ccccc3n2)[nH]1	TDP1 cell CPT 18µM, HT1080NT lethal inconclusive, DT40 TDP1 no CPT 21µM
CCCCN(Cc1ccc(Cl)c(Cl)c1)c1ccc(Br)cn1	DT40 TDP1 no CPT inconclusive (no result: IL1B secr inh)
COc1ccc(NC(=O)c2ccco2)cc1NC(=O)c1ccccc1[N+](=O)[O-]	none
O=C(COc1ccc(F)cc1)OCc1cc(=O)n2nc(C3CCCCC3)sc2n1	none (no result: IL1B secr inh, HT1080NT lethal, HT1080 IDH1KD tx)
CC(C)Oc1cccc(C(=O)C2CCCN(Cc3cccn3-c3cccnc3)C2)c1 (stereo not drawn)	TDP1 cell CPT inconclusive, IL1B secr inh inconclusive, DT40 TDP1 no CPT 13µM
Cc1cc(S(=O)(=O)ON2C(=O)c3ccccc3C2=O)ccc1F	TDP1 cell CPT 3.3µM, DT40 TDP1 no CPT 2.1µM
NC(=O)CC(NC(=O)c1ccccc1)c1ccc(NCc2ccccc2)c([N+](=O)[O-])c1 (stereo not drawn)	TDP1 cell CPT 21µM, DT40 TDP1 no CPT 23µM
COc1ccc(NC(=O)COc2ccccc2C)cc1S(=O)(=O)N1CCCCC1	TDP1 cell CPT inconclusive, DT40 TDP1 no CPT 8.2µM
CCCOc1ccc(C(=O)Nc2ccc(CN3CCOCC3)cc2)cc1	TDP1 cell CPT inconclusive, DT40 TDP1 no CPT inconclusive
C=CCn1c(/N=C/c2ccc3c(c2)OCO3)nc2ccccc21	none
O=C(Nc1ccccc1)c1cc(C2CCCN(C(=O)C/C=C/c3ccccc3)C2)on1 (stereo not drawn)	TDP1 cell CPT inconclusive, DT40 TDP1 no CPT 21µM
Fc1ccc(NC(=S)NCc2cccs2)cc1	TDP1 cell CPT inconclusive
